Cruzain inh noDet = qHTS Assay for Promiscuous and Specific Inhibitors of Cruzain (without detergent); Potency, µM, usual class: inhibitors; Cruzipain (Trypanosoma cruzi), P25779; purified cruzain, Z-FR-AMC fluorescence, no detergent; actives 2.3% (n = 200,000); also: nearly all actives have a fitted effect of over 40% in size
Target sequence (P25779 123-467 limits assumed): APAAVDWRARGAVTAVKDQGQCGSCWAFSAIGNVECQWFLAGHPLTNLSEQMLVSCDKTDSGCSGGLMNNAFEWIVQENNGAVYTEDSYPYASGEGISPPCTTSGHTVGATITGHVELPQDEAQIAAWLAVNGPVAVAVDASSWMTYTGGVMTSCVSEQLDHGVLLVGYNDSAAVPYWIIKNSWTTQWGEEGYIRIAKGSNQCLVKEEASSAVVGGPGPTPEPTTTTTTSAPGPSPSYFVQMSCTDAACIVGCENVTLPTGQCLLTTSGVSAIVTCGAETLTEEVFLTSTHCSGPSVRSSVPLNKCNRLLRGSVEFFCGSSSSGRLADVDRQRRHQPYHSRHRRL
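Detergent-free condition (0.00005% Triton X-100) in acetate buffer pH 5.5 with DTT. 1.5 nM enzyme and compound were pre-mixed 15 min, then 2 uM Z-FR-AMC substrate added; reaction progress from fluorescence change between first and third reads (60 s).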
Cruzain inh Det = qHTS Assay for Promiscuous and Specific Inhibitors of Cruzain (with detergent); purified cruzain, Z-FR-AMC fluorescence, 0.01% Triton; Potency, µM, hits mostly inhibitors; actives 0.43% (n = 200,000); also: nearly all actives have a fitted effect of over 40% in size
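Detergent-containing arm of a paired screen for aggregation-based inhibition: 0.01% Triton X-100 present. Cruzain at 1.5 nM cleaved 2 uM Z-FR-AMC at pH 5.5 with 5 mM DTT; AMC fluorescence gain over 60 s measured activity.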
Giardia FBPA inh = qHTS Assay for Inhibitors of Fructose-1,6-bisphosphate Aldolase from Giardia Lamblia; Potency, µM (top dose mostly 59.6 µM), most hits filed as inhibitors; purified Giardia FBPA; actives 0.71% (n = 290,000); A8B2U2; AID 2451, 2010; also: nearly all actives have a fitted effect of over 55% in size
Target sequence (A8B2U2 whole entry, looked up): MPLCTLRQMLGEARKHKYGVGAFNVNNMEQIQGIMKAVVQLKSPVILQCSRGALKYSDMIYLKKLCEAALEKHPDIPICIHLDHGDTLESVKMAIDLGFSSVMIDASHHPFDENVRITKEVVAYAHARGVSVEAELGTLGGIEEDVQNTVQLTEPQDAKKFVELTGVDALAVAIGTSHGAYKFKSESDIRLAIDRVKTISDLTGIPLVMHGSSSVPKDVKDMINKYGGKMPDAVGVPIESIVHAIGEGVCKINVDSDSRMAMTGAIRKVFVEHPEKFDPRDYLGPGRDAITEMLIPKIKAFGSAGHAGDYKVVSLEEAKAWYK
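40 nM FBPA preincubated 10 min at RT with compound (up to 57.5 uM final), then substrate plus GAPDH/TPI/NAD/arsenate coupling and diaphorase/resazurin added. Fluorescence read after 20 min at RT, 525/598 nm.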
Of the large screens only hits and unclear results are named; the others gave an inactive call; ! = a repeat was not active. Many of the other results were omitted from the sample, so hits are more common in it than they were. Calls follow the shape of the dose curve; as a rule, active = well fitted curve in the direction sought with a large enough effect; inconclusive = small, poorly fitted or top-dose-only effect, or another doubt; inactive = no such curve, though single readings can be large; an effect the other way counts as inactive or inconclusive.

S=C(NCCc1ccccc1)NCCc1cnc[nH]1	none (no result: Cruzain inh noDet, Cruzain inh Det)
CC1=C(C(=O)Nc2cc(Cl)ccc2C)C2(CCCCC2)OC1=O	none (no result: Giardia FBPA inh)
CCOC(=O)c1c(C2COc3ccccc3O2)csc1NC(=O)c1ccccc1 (stereo not given)	Cruzain inh noDet 25.1µM
COC(=O)c1cccc(NC(=O)c2cc3sccc3n2C)c1	Cruzain inh noDet 25.1µM
OCCNc1ncnc2c1ncn2[C@@H]1O[C@@H](CO)[C@H](O)[C@@H]1O	none (no result: Giardia FBPA inh)
CCOc1ccc(C2=NNC(c3cccnc3)=Nc3ccc(OC)cc32)cc1	none (no result: Cruzain inh noDet, Cruzain inh Det)
COc1ccc(/C=N/NC(=S)Nc2ccccc2)cc1COc1ccc(F)cc1F	Cruzain inh noDet 7.9µM
CCc1nc2ccc(C(=O)NCc3ccc(N(C)C)cc3)cc2nc1CC	none (no result: Giardia FBPA inh)
CCc1nnc(NC(=O)CSc2ccc(-c3ccc(F)cc3)nn2)s1	none (no result: Cruzain inh noDet, Cruzain inh Det)
Cc1cccn2c(=O)c(C(=O)NC(C)c3ccccc3)c(O)nc12 (stereo not given)	none (no result: Giardia FBPA inh)
Cc1ccc2nc(NC(=O)C3CCN(S(=O)(=O)c4cc([N+](=O)[O-])ccc4Cl)CC3)sc2c1	Cruzain inh noDet 32µM
COc1ccccc1NC(=S)N(Cc1ccc(C)cc1)Cc1cccnc1	none (no result: Cruzain inh noDet, Cruzain inh Det)
COc1cccc(-c2ccc(C#N)c(SCC(=O)NCc3ccco3)n2)c1	none (no result: Cruzain inh noDet, Cruzain inh Det)
C=C(C)Cn1c(SCC(=O)N/N=C/c2c(O)ccc3ccccc23)nc2ccccc2c1=O	Cruzain inh noDet 15.8µM
CCOc1ccc(C2C3=C(CCCC3=O)Nc3ccc4ncccc4c32)cc1 (stereo not given)	none (no result: Cruzain inh noDet, Cruzain inh Det)
COc1ccc(OCC(=O)Nc2ccc(-c3nc4cc(C)c(C)cc4o3)cc2)cc1	none (no result: Giardia FBPA inh)
Cc1cc2nc(-c3ccc(SCC(=O)N4CCc5ccccc54)nc3)[nH]c2cc1C	Cruzain inh noDet 16µM
Cc1ccccc1OCC(=O)NC(=S)Nc1ccc2c3c(cccc13)CC2	Cruzain inh noDet 7.9µM
Cc1ccc(NC(=O)CC2Nc3ccccc3NC2=O)cc1C (stereo not given)	none (no result: Giardia FBPA inh)
CN1CCN(CCCNN)CC1	none (no result: Giardia FBPA inh)
CN1CCN(c2ccnc(-c3ccoc3)n2)CC1	none
COc1ccc(OC)c(N2C(=O)CC(=O)NC2=O)c1	none (no result: Cruzain inh noDet, Cruzain inh Det)
CCOC(=O)c1cc(-c2ccccc2)n(CCC(=O)NCCc2ccccc2)c1C	none (no result: Giardia FBPA inh)
CCOC(=O)C1OC1(C)c1ccccc1 (stereo not given)	none (no result: Giardia FBPA inh)
Oc1ccc(Cl)cc1-c1cc(-c2cccc(Br)c2)n[nH]1	Cruzain inh noDet 13µM
O=C(c1ccccc1)c1c2c(cc3sc4ccccc4[n+]13)-c1cccc3cccc-2c13	Cruzain inh noDet 25µM
C=C1CCC[C@]2(C)C[C@H]3OC(=O)[C@H](CNCCc4ccccc4OC)C3CC12 (stereo not given in full)	none
COc1ccc(COc2cc(-c3cccc(OC)c3)nc3ccc(NC(=O)c4cccnc4)cc23)cc1	none
CC(=O)Nc1nnc(-c2ccc3c(c2)CCCC3)o1	none
CC(C)OCc1cc(CN2CCN(c3cccc(C(F)(F)F)c3)CC2)c(O)c2ncccc12	none (no result: Giardia FBPA inh)
O=C1CC(SCc2nc3ccccc3[nH]2)C(=O)N1c1ccc(Cl)cc1 (stereo not given)	none
O=C1C(Cl)=C(N2CCN(Cc3ccccc3)CC2)C(=O)N1c1ccccc1	none
Nc1[nH]c(=S)[nH]c(=O)c1N=Nc1c(Br)cc(S(N)(=O)=O)cc1Br	none (no result: Giardia FBPA inh)
COc1ccc(CC(=O)Nc2ccc(-c3noc(-c4ccc(Cl)cc4)n3)cc2)cc1	Cruzain inh noDet 4µM
CCc1ccc(-c2csc(NC(=O)COC(=O)CCc3nc4ccccc4s3)n2)cc1	Cruzain inh noDet 13µM
CCS(=O)(=O)Nc1ccc(-c2cn3c(C)csc3n2)cc1	none (no result: Giardia FBPA inh)
Cc1ccc(S(=O)(=O)ON=C2CCN(S(=O)(=O)c3ccccc3)CC2)cc1	none
COc1ccc(/C=C(\C#N)C(N)=O)cc1OC	none (no result: Giardia FBPA inh)
CCN1C(=O)/C(=C\c2ccc([N+](=O)[O-])s2)C(=O)NC1=S	Giardia FBPA inh 11.2µM (no result: Cruzain inh noDet, Cruzain inh Det)
COc1ccc(OC)c(N2C(=O)NC(=O)/C(=C/c3ccc([N+](=O)[O-])s3)C2=O)c1	Giardia FBPA inh 12.6µM (no result: Cruzain inh noDet, Cruzain inh Det)
O=C(Nc1nc2ccc(F)cc2s1)C1CCN(S(=O)(=O)c2cc([N+](=O)[O-])ccc2Cl)CC1	Cruzain inh noDet 10µM
O=C(CSc1nc2ccccc2s1)Nc1ccc2c(c1)oc1ccccc12	Cruzain inh noDet 16µM
COc1ccccc1CNC(=O)Cn1c(=O)oc2cc(S(=O)(=O)N3CCC(C)CC3)ccc21	none (no result: Giardia FBPA inh)
O=C(Nc1ccc(F)c(F)c1)c1cc(S(=O)(=O)N2CCN(c3ccccn3)CC2)ccc1F	none
CC(=O)c1cc2c(cc1NC(=O)CN1CCOCC1)OCO2	none
O=C1OCCN1C(=O)[C@H]1[C@H](c2ccccc2)C(c2ccccc2)=NN1c1ccc(Br)cc1	Cruzain inh noDet 20µM
CCc1ccc(S(=O)(=O)NCCc2csc3nc(-c4ccccc4)nn23)s1	Cruzain inh noDet inconclusive (no result: Giardia FBPA inh)
O=C(COc1ccc(Br)cc1)Nc1ccc(-c2nnc(-c3ccco3)o2)cc1	Cruzain inh noDet 10µM
CCCCCn1c(CNC(=O)c2ccc(F)cc2)nc2ccccc21	none (no result: Giardia FBPA inh)
Cc1cc(-c2cccs2)c2c(N)c(C(=O)c3ccc4c(c3)OCO4)sc2n1	Cruzain inh noDet 25.1µM
O=C(O)c1cccc([As]=[As]c2cccc(C(=O)O)c2)c1 (stereo not given)	none (no result: Giardia FBPA inh)
O=C(Nc1nnc(-c2ccc(Cl)cc2)o1)NC1CCCCC1	Cruzain inh noDet 25µM
O=C1OCCN1C(=O)[C@H]1[C@H](c2ccccc2)C(c2ccccc2)=NN1c1ccccc1	Cruzain inh noDet inconclusive
CN1Cc2c(N3CCOCC3)nc(SCc3ccccc3)c(C#N)c2CC1(C)C	none
COc1ccccc1N1CCNCC1	none
COc1ccc(C(=O)NCCc2nc3ccccc3[nH]2)cc1	Cruzain inh Det 13µM (no result: Giardia FBPA inh)
CC1=C(\C=C/C(C)=C/C=C\C(C)=C\C(=O)O)C(C)(C)CCC1	Cruzain inh noDet inconclusive
